# According to publication PMC6212790, “How bacterial xenogeneic silencer rok distinguishes foreign from self DNA in its resident genome”:
# Whole data set: some 33,000 sequences, median “e-score” near -0.038, cut for the highest 2% near 0.33. This is one part of a sample in which the highest values are shown more often than they occur.
# Biological target: T1, GST-Rok-C97-191 (Bacillus subtilis subsp. subtilis str. …, UniProt O34857 97-191)
# T1 sequence: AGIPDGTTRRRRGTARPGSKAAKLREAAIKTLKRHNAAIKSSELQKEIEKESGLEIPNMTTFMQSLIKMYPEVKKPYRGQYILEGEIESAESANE
# Assay: protein binding microarray; Rok is a gene silencer of Bacillus subtilis; high values mean tight binding
# Conditions: protein: recombinant; tags: GST (pTH5325, pDEST15-Magic modified); dsDNA, one strand shown
# Summary of the method: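 Every oligonucleotide joins a 25-mer constant primer to a 35-mer variable part drawn from a de Bruijn sequence of order 10, so each non-palindromic 8-mer appears at least 32 times and each palindromic 8-mer 16 times. The preference for every 8-mer is reported as a unitless, rank-based enrichment score (E-score). This score spans 0.5 for the most favored 8-mer to −0.5 for the most disfavored.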
row,Sequence,binding signal [E-score]
1,AGTCTATC,-0.0937
2,TATACTAA,0.382
3,GTTATGCA,0.256
4,GTCGGAAC,0.0505
5,GCGATGAA,-0.0177
6,ATAAGAAT,0.215
7,AATACGCT,-0.133
8,CCGAGTCG,-0.148
9,ATTACTAC,0.407
10,GCCGAATA,0.0948
11,CTGAAGCA,-0.0795
12,AGCCAATG,-0.162
13,AATTAGAA,0.202
14,CTATTTAA,0.14
15,AATATAGA,0.309
16,CGCATGAC,-0.0389
17,CGCTTAGA,-0.0215
18,TAAACTAA,0.234
19,AGAGAAAG,0.159
20,AAGGGTGC,-0.165
21,AGCGTTCC,-0.026
22,GTATACTA,0.338
23,ATTCTTGC,0.103
24,ATTAATTA,0.391
25,ATGTAAAT,0.373

row,Sequence,binding signal [E-score]
1,CTGTAAAA,0.0478
2,TCCCTCGA,-0.0813
3,AATACTAA,0.287
4,GCGAGTTA,0.0475
5,ATATTTAA,0.338
6,CTATAAAA,0.229
7,CTAACTAG,0.268
8,AAGGACTG,-0.0637
9,AATATTCG,0.307
10,ACGGTAGC,0.0805
11,AAAATATG,0.271
12,AACTAAAA,0.347
13,GAGCTTGA,-0.0815
14,CCTTTTCC,-0.198
15,ATTAGTTA,0.336
16,CGATCGAA,0.239
17,ATTTTCTG,-0.0553
18,GAGTCCTA,-0.119
19,GATATGGA,0.0314
20,GTACCAAC,0.0505
21,ACTGACGG,-0.0188
22,AAGCCTCA,-0.158
23,CTAGGCAC,-0.149
24,AGATAGAT,0.349
25,AATCAATA,0.227

row,Sequence,binding signal [E-score]
1,CTATAAGA,0.156
2,GAGAACGA,-0.104
3,ATAGAATG,0.165
4,CATTATGA,0.0691
5,ATAGTTCC,0.143
6,AACCTGCG,-0.0596
7,AACTACCG,0.41
8,GAACTACA,0.252
9,ATTGATAA,0.243
10,AGTTCTAC,0.386
11,AACGTGGA,0.103
12,GCTAAATA,0.32
13,CATGGAAA,0.0212
14,GTGAGATA,0.0844
15,GTAATCTA,0.313
16,TATAACGA,0.336
17,ATATTACA,0.304
18,GTACTAAC,0.145
19,ATGAATTC,0.0443
20,AACTAGGT,0.318
21,AATTAGTG,0.28
22,ACTAATTC,0.373
23,CTCCATAA,-0.175
24,GAAATTCA,0.106
25,AAAAATGT,0.129

row,Sequence,binding signal [E-score]
1,CTAGTTAA,0.327
2,ATACTTAA,0.00261
3,GAAAACTA,0.336
4,ATCCGTAA,-0.0485
5,TAGCTACA,0.353
6,AGTTACAT,0.342
7,AGACAATA,0.0922
8,GATAAAGC,-0.0584
9,AATAAGAC,0.0721
10,ATTTTGAC,0.235
11,AGAAAAGC,0.217
12,ATAAATAG,0.252
13,CTCTCGCA,-0.118
14,GTGTTACA,0.168
15,AACACATG,0.0194
16,CATTCCGA,-0.0936
17,CAAATATG,0.161
18,TCACTACA,-0.0801
19,TTATAAAA,0.218
20,AAATTATC,0.364
21,ATCCGTCC,-0.186
22,GATTACTA,0.354
23,CACTACAA,0.173
24,CCCGCTCC,-0.108
25,AGAGTAGC,0.0737

row,Sequence,binding signal [E-score]
1,AGGGACCA,-0.0833
2,AGATAGTA,0.376
3,AAAACTAC,0.433
4,TAATAAAA,0.344
5,GTACTGCA,0.119
6,ATAGATAT,0.415
7,CAAATCTG,-0.15
8,AGTGTAGG,0.0625
9,AAAATAGA,0.271
10,GCAGATAA,0.127
11,CATCGGAC,0.0521
12,GGCTAGTA,0.115
13,CTGCGCCC,-0.144
14,GACATATA,0.307
15,AATAGCTA,0.329
16,GTCTATCA,-0.0797
17,GCACAAAC,-0.0175
18,CTATTGGC,-0.0724
19,ATATCTTA,0.26
20,CTTAGTTA,0.189
21,GCGATGCC,-0.131
22,AGGTAGTA,0.328
23,AACTAAGA,0.223
24,AGAAATAC,0.311
25,ATCCCGTC,-0.181

row,Sequence,binding signal [E-score]
1,ACATCGAG,0.0748
2,CCCATTAC,-0.0975
3,CGAGTCTA,-0.0403
4,AACCAAAA,0.0375
5,CGACTATA,0.122
6,AACTGCCC,-0.0946
7,ACGGGAGA,-0.12
8,CTACAAAC,0.114
9,AGCTAGTC,0.104
10,AATTGGTA,0.331
11,ATTTACTA,0.439
12,AACAGTAG,0.362
13,CCTAGCTA,0.144
14,ACTAGAGA,0.118
15,ACTACATG,0.307
16,AAATTTAA,0.299
17,TGTATTAA,0.294
18,ATATATCC,0.268
19,CTACATAC,0.274
20,ATGCAAGC,-0.0317
21,AGAACTAT,0.268
22,AATATCTA,0.343
23,AGGCCTAG,0.0496
24,GTCAAGTA,0.157
25,ACTATAGG,0.148

row,Sequence,binding signal [E-score]
1,CTGGAGGA,-0.0909
2,TGCGGCAA,0.0751
3,AAGATTGC,-0.0164
4,ATTTATAA,0.294
5,AATATTGA,0.22
6,AAATAGCT,0.336
7,AGTAGATG,0.29
8,ACATCTAG,0.323
9,TGACAAAA,0.0786
10,ATTACTGC,0.11
11,GTAATACA,0.258
12,ATGTAGTA,0.407
13,GACACTGC,-0.137
14,ATGATATA,0.386
15,CATAATAA,0.281
16,TGCGCTAA,-0.0024
17,GACAGGCA,-0.106
18,ATACTAGA,0.305
19,CTTTCTCA,-0.12
20,GAAATCTA,0.383
21,ATAGATTG,0.304
22,ACTAGATC,0.335
